Data as given in ChEMBL document CHEMBL3988442, “University of Dundee, Small-Polar-MMV Screening Library” (2021).
For some of these results: Entries with a potency or affinity are not part of this list.

How the values were obtained:
Design in all cases: scale not given: direction of the effect not stated beside the values
[1] = molecular target: Protein translocase subunit SecA (Escherichia coli (strain K12)) (UniProt P10408); test: Assay to Identify E. coli SecA ATPase Inhibitors; format: functional; details: 30 µM
[2] = molecular target: T1, Ubiquitin-activating enzyme e1, putative (Leishmania donovani (strain BPK282A1)) (UniProt E9BSI1); test: Leishmania donovani Ubiquitin Activating Enzyme (LdE1); format: functional; details: 30 µM
T1 sequence (whole entry): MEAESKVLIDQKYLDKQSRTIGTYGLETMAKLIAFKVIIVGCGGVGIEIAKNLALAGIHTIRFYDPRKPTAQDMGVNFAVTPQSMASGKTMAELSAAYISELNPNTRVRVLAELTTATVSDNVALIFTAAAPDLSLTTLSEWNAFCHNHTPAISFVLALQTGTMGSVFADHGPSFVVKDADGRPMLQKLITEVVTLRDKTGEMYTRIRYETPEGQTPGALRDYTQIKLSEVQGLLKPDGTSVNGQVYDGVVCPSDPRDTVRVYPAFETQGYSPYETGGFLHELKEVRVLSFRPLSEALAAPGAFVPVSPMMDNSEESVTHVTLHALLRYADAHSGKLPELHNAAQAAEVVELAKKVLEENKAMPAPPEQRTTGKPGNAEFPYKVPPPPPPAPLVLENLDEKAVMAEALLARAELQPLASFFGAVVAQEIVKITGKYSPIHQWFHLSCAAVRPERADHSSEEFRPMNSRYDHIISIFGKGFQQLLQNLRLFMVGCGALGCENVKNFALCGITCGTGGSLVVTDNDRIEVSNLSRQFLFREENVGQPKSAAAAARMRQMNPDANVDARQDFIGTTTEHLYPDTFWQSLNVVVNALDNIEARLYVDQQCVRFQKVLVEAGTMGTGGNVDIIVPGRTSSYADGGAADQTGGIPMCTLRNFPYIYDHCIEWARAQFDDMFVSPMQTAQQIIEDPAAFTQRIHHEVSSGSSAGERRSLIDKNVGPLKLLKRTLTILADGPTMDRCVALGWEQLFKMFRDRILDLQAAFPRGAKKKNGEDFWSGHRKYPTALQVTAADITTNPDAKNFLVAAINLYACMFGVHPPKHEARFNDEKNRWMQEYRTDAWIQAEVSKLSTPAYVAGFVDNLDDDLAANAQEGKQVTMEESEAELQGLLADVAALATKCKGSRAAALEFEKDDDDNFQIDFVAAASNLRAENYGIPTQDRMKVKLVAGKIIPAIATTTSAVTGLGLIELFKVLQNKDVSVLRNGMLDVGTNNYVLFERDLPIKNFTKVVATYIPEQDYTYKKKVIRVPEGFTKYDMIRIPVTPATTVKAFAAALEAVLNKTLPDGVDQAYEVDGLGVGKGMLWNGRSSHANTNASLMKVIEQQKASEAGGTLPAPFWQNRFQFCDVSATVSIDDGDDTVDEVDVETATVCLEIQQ

[3] = molecular target: AMP-activated protein kinase, AMPK (Homo sapiens) (UniProt P54646+O43741+P54619+Q9UGJ0+Q9Y478+Q13131+Q9UGI9); test: AMP-dependent Kinase enzyme assay. An in vitro enzyme assay that detects ADP turnover that is directly proportional to AMPK activity. This uses naive AMPK that is activated during the assay with MK-8722; format: functional; details: 30 µM
[4] = molecular target: Sialic acid-binding Ig-like lectin 9 (Homo sapiens) (UniProt Q9Y336); test: Hs-Siglec9 ALPHAscreen SOP 20170721; details: 10 µM
Trypanosoma cruzi = test: Trypanosoma cruzi phosphomannomutase and mannose-1-phosphate guanylyltransferase assay; format: functional; details: 10 µM
[5] = molecular target: T2, Arginase-2, mitochondrial (Homo sapiens) (UniProt P78540); test: in vitro enzyme assay to detect the production of urea directly proportional to the activity of Arginase II; format: functional; details: 33.3 µM; further: in the data most compounds retested in dose-response had high values
T2 sequence (whole entry): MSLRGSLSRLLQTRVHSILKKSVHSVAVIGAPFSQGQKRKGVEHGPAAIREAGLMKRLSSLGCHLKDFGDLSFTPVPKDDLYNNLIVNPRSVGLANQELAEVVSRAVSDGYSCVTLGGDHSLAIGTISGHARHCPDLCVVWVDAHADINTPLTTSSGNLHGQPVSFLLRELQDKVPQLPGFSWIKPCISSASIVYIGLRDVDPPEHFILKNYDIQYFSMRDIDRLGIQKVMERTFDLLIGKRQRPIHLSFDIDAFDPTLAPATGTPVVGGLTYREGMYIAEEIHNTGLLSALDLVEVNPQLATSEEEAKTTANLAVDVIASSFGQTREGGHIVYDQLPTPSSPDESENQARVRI

[6] = molecular target: T3, Proteasome subunit beta (Trypanosoma cruzi) (UniProt O96673); test: Trypanosoma cruzi proteasome chymotrypsin-like activity (TcProtChymo) assay.; further: in the data most compounds retested in dose-response had high values; format: functional; details: 9.37 µM
T3 sequence (whole entry): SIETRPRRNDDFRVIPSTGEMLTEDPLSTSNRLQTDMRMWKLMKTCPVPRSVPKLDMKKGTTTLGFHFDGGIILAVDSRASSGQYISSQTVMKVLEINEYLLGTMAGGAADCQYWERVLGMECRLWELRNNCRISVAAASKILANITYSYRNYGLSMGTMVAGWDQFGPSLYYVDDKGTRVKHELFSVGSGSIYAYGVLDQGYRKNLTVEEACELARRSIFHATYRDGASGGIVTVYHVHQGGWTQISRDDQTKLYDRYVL

Homo sapiens = organism: Homo sapiens; test: To identify inhibition of the IFN signalling (Jak-Stat) pathway via expression of an eGFP reporter gene under the control of an IFN-stimulated response element (ISRE) containing MxA promoter.; format: functional; details: 30 µM
[7] = molecular target: T4, Tyrosyl-tRNA synthetase, putative (Trypanosoma cruzi (strain CL Brener)) (UniProt Q4DSP6); test: Trypanosoma cruzi tyrosyl tRNA synthetase (TcYRS) _High Tyrosine SOP; format: functional; details: 30 µM; further: in the data most compounds retested in dose-response had high values
T4 sequence (whole entry): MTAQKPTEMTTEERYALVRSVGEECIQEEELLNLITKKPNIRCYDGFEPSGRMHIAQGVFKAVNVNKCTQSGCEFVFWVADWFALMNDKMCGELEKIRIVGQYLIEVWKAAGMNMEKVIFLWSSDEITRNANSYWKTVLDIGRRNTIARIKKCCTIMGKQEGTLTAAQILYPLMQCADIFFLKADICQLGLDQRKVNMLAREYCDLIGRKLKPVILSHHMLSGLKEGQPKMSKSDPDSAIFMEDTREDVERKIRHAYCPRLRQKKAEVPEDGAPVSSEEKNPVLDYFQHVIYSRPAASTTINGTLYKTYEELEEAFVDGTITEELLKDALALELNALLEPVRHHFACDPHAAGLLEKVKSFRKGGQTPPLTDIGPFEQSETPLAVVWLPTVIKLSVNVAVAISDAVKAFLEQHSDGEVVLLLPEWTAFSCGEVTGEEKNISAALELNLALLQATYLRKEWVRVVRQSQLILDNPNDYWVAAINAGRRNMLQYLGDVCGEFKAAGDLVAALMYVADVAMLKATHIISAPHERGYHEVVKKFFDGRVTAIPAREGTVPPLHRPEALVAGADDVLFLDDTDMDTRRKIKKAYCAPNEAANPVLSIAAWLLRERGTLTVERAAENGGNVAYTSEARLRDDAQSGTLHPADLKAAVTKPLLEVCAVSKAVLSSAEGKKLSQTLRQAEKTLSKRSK

[8] = molecular target: T4, Tyrosyl-tRNA synthetase, putative (Trypanosoma cruzi (strain CL Brener)); test: Trypanosoma cruzi tyrosyl tRNA synthetase (TcYRS) SOP; format: functional; details: 30 µM
[9] = molecular target: Chromo domain-containing protein 1 (Saccharomyces cerevisiae (strain ATCC 204508 / S288c) (Baker's yeast)) (UniProt P32657); test: ScCHD-1 Enzyme Inhibition Assay; format: functional; details: 30 µM; further: in the data most compounds retested in dose-response had high values
Sequence of Chromo domain-containing protein 1 (Saccharomyces cerevisiae (strain ATCC 204508 / S288c) (Baker's yeast)) (P32657 whole entry, the tested form may be a part): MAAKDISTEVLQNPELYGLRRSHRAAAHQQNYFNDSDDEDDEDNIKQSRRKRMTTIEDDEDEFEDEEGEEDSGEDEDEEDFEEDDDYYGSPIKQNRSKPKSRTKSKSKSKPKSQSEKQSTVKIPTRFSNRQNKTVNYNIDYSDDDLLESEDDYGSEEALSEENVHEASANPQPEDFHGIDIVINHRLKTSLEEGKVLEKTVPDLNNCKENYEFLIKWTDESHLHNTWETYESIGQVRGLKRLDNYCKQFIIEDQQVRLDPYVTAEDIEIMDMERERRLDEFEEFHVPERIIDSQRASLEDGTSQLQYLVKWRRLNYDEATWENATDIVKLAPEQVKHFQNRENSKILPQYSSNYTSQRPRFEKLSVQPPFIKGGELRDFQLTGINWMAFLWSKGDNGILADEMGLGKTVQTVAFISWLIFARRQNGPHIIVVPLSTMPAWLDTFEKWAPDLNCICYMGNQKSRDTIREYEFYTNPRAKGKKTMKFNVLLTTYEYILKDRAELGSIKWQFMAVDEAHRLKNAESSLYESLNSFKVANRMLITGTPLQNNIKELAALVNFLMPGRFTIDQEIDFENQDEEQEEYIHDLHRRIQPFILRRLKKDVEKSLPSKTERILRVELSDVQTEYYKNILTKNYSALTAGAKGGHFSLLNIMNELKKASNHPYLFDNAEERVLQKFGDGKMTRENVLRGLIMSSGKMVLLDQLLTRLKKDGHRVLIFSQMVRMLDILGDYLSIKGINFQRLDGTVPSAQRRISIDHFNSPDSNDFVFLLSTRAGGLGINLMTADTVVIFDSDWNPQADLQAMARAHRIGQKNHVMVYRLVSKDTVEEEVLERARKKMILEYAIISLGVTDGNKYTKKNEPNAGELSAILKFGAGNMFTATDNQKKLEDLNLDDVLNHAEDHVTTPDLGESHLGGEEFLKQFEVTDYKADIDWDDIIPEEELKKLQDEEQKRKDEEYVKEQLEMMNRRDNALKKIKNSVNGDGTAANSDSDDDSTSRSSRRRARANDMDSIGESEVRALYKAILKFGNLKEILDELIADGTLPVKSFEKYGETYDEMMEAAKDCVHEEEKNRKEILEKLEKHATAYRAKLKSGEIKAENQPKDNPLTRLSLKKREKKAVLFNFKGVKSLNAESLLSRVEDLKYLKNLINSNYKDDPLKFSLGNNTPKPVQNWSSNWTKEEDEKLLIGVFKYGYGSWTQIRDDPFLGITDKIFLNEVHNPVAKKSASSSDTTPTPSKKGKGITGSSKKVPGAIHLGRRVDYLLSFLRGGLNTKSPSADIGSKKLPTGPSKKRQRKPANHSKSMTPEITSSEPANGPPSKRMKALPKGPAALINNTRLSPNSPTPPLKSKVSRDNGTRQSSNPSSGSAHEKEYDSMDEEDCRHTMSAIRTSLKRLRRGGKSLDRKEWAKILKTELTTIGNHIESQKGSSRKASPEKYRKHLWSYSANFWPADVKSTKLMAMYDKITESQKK

Sequence of Sialic acid-binding Ig-like lectin 9 (Homo sapiens) (Q9Y336 whole entry): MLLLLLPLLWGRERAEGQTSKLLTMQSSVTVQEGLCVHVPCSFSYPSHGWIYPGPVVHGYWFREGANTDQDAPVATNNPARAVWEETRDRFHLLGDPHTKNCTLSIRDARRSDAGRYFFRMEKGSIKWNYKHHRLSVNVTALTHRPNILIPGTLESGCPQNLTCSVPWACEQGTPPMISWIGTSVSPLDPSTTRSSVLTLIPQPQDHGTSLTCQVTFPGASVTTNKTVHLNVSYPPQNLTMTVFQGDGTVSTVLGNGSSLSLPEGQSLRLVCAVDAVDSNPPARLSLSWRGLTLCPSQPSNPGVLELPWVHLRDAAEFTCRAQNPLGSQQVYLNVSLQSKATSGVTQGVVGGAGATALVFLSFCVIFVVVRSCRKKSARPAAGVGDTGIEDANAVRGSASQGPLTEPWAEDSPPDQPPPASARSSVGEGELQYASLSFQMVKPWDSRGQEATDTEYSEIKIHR
Sequence of Protein translocase subunit SecA (Escherichia coli (strain K12)) (P10408 whole entry): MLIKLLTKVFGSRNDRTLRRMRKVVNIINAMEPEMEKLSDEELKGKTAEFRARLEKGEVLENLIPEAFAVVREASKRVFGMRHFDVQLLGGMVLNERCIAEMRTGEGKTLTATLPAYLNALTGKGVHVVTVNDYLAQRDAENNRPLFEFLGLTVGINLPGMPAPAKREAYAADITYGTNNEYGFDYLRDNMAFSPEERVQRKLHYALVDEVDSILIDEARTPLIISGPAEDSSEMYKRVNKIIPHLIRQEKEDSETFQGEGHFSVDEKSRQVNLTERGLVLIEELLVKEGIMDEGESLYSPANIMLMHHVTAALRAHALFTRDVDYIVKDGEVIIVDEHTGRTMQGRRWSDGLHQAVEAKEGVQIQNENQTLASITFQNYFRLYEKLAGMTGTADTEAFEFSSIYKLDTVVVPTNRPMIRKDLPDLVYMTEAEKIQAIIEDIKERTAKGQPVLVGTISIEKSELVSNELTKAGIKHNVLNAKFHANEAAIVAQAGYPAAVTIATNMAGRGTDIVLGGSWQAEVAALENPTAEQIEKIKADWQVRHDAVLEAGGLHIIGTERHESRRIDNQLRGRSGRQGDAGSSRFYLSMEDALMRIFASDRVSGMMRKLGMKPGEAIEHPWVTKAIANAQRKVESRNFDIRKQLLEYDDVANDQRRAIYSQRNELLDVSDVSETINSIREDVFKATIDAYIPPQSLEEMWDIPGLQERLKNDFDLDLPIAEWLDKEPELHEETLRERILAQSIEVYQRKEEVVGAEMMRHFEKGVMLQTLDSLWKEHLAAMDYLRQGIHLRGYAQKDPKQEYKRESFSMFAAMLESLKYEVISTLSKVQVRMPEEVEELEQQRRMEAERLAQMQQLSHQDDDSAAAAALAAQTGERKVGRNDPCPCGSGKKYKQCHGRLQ

SMILES	Percent Effect [1] [%]	Percent Effect [2] [%]	Percent Effect [3] [%]	Percent Effect [4] [%]	Percent Effect (Trypanosoma cruzi) [%]	Percent Effect [5] [%]	Percent Effect [6] [%]	Percent Effect (Homo sapiens) [%]	Percent Effect [7] [%]	Percent Effect [8] [%]	Percent Effect [9] [%]
Cn1cc(CNCCOc2ccc(F)c(F)c2)c(-c2cccnc2)n1	-6.54	5.41	-6.5	20.6	1.47	0.744	5.41	7.57	4.3	8.64	-3.29
Cc1ccc(Nc2nccc(C3CCCN(CC(=O)N(C)C)C3)n2)nc1 (stereo not drawn)	-5.52	5.33	-1.77	6.73	5.51	-6.76	13.8	-1.72	11.7	19.2	-2.77
COC[C@@]12CCO[C@@H]1CCN(C(=O)Cc1ccccc1F)C2	0.597	19.2	-6.38	8.82	-0.595	-3.19	12.2	5.78	8.33	11.1	-3.06
COCCC(=O)N1CC2(CCN(Cc3ccoc3)C2)C1	-1.14	13.3	3.09	-10.1	-6.69	5.36	17.7	9.94	4.25	1.28	-1.88
CN(Cc1ccco1)Cc1cncc2c1CCN(c1ncccn1)C2	-0.988	8	-6.54	-2.14	3.86	-48.6	14.9	-4.67	-1.04	2.5	-2.02
CC1CN(Cc2nccn2C)CCN1c1ccc2nncn2n1 (stereo not drawn)	-5.26	10.4	-8.38	12.5	5.62	2.85	9.29	7.44	5.83	21.9	-9.26
Cc1ccc2cc(C3(O)CCN(C(=O)CN4CCCC4)CC3)ccc2n1	-2.77	-1.39	-1.64	-0.537	-4.96	3.53	11.9	4.91	2.1	5.13	0.856
Cc1ccc(C(=O)Nc2cn[nH]c2)cn1	0.472	13.2	9.28	0.161	-1.13	-3.45	8.69	6.9	1.47	19.5	-10.8
